Records with an inconclusive call do not appear. Active and inactive are the calls of the source. Unless noted, the call rests on the fitted dose curve; in most records, active means well fitted curve in the direction sought with a large enough effect in the repeat runs; inconclusive means weak or mixed curves; inactive means no such curve, though single readings can be large; an effect the other way counts as inactive or inconclusive.
What was measured:
[1] = A CellTox Green Cytotoxicity Assay to monitor cytotoxicity in HEK293 cells - 32 hour (AID 1224881); further: nearly all actives have a fitted effect of over 40% in size
Method in brief: (§1)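 Read-out: fluorescence of a cell-impermeant cyanine dye staining DNA of dead cells, proportional to cytotoxicity. HEK293, 600 cells/well with reagent, compound (23 nL DMSO) added after 5 h; reads at 0, 8, 16, 24, 32, 40 h.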

[2] = A CellTox Green Cytotoxicity Assay to monitor cytotoxicity in HepG2 cells - 0 hour (AID 1224882); further: nearly all actives have a fitted effect of over 35% in size
Method in brief: (§2)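 HepG2, 600 cells/well premixed w/ CellTox Green; 5 h settle, 37 C/5% CO2; pintool cpd add (DMSO); 37 C, 40 h; fluorescence read at 0, 8, 16, 24, 32, 40 h.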

[3] = A CellTox Green Cytotoxicity Assay to monitor cytotoxicity in HepG2 cells - 32 hour (AID 1224883); further: nearly all actives have a fitted effect of over 50% in size
Method in brief: as §2

[4] = A CellTox Green Cytotoxicity Assay to monitor cytotoxicity in HEK293 cells - 8 hour (AID 1224884); further: nearly all actives have a fitted effect of over 35% in size
Method in brief: as §1

[5] = qHTS RealTime-Glo MT Cell Viability Assay in HepG2 cells - 16 hour (AID 1224885); further: nearly all actives have a fitted effect of over 50% in size
Method in brief: (§3)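 Compound treatment began 5 h after plating HepG2 cells (600/well) with NanoLuc luciferase and prosubstrate. Plates stayed at 37 C for 40 h; luminescence was captured at six time points, 0 h through 40 h.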

[6] = qHTS RealTime-Glo MT Cell Viability Assay in HEK293 cells - 24 hour (AID 1224886); further: top concentration of the series differs between compounds; nearly all actives have a fitted effect of over 50% in size
Method in brief: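 Quantitative high-throughput screen of the Tox21 10K library in HEK293: cells and RealTime-Glo reagents plated together, compound added at 5 h, luminescence monitored through 40 h at 37 C.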

[7] = qHTS RealTime-Glo MT Cell Viability Assay in HEK293 cells - 8 hour (AID 1224887); further: top concentration of the series differs between compounds; nearly all actives have a fitted effect of over 50% in size
Method in brief: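 Luminescence readout at each listed time point; HEK293, 600 cells/well, RealTime-Glo MT reagent added with cells; compounds pinned (23 nL in DMSO) after 5 h at 37 C; continuous culture at 37 C.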

[8] = A CellTox Green Cytotoxicity Assay to monitor cytotoxicity in HEK293 cells - 16 hour (AID 1224888); further: nearly all actives have a fitted effect of over 35% in size
Method in brief: as §1

[9] = qHTS RealTime-Glo MT Cell Viability Assay in HepG2 cells - 0 hour (AID 1224889); further: nearly all actives have a fitted effect of over 50% in size
Method in brief: as §3

[10] = A CellTox Green Cytotoxicity Assay to monitor cytotoxicity in HepG2 cells - 8 hour (AID 1224890); further: nearly all actives have a fitted effect of over 45% in size
Method in brief: as §2

[11] = qHTS assay to identify small molecule antagonists of the estrogen receptor alpha (ER-alpha) signaling pathway using the BG1 cell line in the presence of 0.1 nM 17-beta-estradiol - cell viability counter screen (AID 1259241); further: nearly all actives have a fitted effect of over 40% in size
Method in brief: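 Cytotoxicity counter-screen: live-cell protease activity measured by fluorescence (30 min reagent step) in the same wells. Cells were VM7Luc4E2 with endogenous ER-alpha and ERE-driven luciferase, treated 22 hr at 37C alongside 0.1 nM 17beta-estradiol final.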

[12] = qHTS assay to identify small molecule antagonists of the androgen receptor (AR) signaling pathway using the MDA cell line in the presence of 0.5 nM R1881 - cell viability counter screen (AID 1259242); further: nearly all actives have a fitted effect of over 45% in size
Method in brief: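 Live-cell protease fluorescence, CellTiter-Fluor, 30 min at 37C. Cells: MDA-kb2, 3,000/well, preincubated 5 hr. Compounds plus 0.5 nM R1881 final, 16 hr, 37C, 0% CO2.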

[13] = qHTS assay to identify small molecule HDAC inhibitors (AID 1259364);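 further: wild-type HCT-116 cells with endogenous class I/II HDAC activity; top concentration of the series differs between compounds; nearly all actives have a fitted effect of over 45% in size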
Method in brief: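 HCT-116 (wild type), 1,500 cells/well, overnight; compound 2 hr 37C 5% CO2; HDAC-Glo I/II reagent 30 min RT; luminescence readout.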

[14] = qHTS assay to identify small molecule HDAC inhibitors - cell viability counter screen (AID 1259365)
Method in brief: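 CellTiter-Glo luminescence (30 min, room temperature) reported viability after a 2 h compound exposure at 37 C. Cells: wild-type HCT-116, 1,500 per well, seeded the night before.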

[15] = qHTS assay to identify small molecule agonists of the sonic hedgehog signaling (Shh) pathway - cell viability counter screen (AID 1259366); further: nearly all actives have a fitted effect of over 50% in size
Method in brief: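 Cytotoxicity counter screen: CellTiter-Fluor reagent added after 23 h compound exposure, then 1 h at 37C and fluorescence read. Cells were 3T3 Gli1-Luc, seeded 2,000 per well and dosed 4 h post-plating.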

[16] = qHTS assay to identify small molecule antagonists of the sonic hedgehog signaling (Shh) pathway - cell viability counter screen (AID 1259367); further: nearly all actives have a fitted effect of over 55% in size
Method in brief: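 Tox21 library chemicals were tested on a Gli1-Luc NIH/3T3 clone (2,000 cells/well) stimulated by conditioned medium; viability was quantified as fluorescence from CellTiter-Fluor reagent added at 23 hr.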

[17] = qHTS assay to identify small molecule agonists of the sonic hedgehog signaling (Shh) pathway (AID 1259368; calls by dose curve;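 further: NIH/3T3-derived 3T3Gli1-Luc cells carrying a stable Gli1-driven firefly luciferase reporter; series mostly up to about 92 µM; nearly all actives have a fitted effect of over 15% in size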)
Method in brief: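 Read-out: firefly luciferase luminescence from a Gli1 response element reporter stably integrated in NIH/3T3-derived 3T3Gli1-Luc cells, measured 30 min at room temperature after reagent addition. Compound exposure lasted 24 hr at 37 C, 5% CO2.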

[18] = target: Estrogen receptor (Homo sapiens) (UniProt P03372); assay: qHTS assay to identify small molecule antagonists of the estrogen receptor alpha (ER-alpha) signaling pathway using the BG1 cell line in the presence of 0.1 nM 17-beta-estradiol (AID 1259244); further: nearly all actives have a fitted effect of over 50% in size
Method in brief: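 Luminescence after ONE-Glo (30 min, room temperature) measured ERE-luciferase activity in VM7Luc4E2 cells treated 22 h with compound and 0.1 nM final 17beta-estradiol as stimulator.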

[19] = target: Androgen receptor (Homo sapiens) (UniProt P10275); assay: qHTS assay to identify small molecule antagonists of the androgen receptor (AR) signaling pathway using the MDA cell line in the presence of 0.5 nM R1881 (AID 1259243); further: nearly all actives have a fitted effect of over 50% in size
Method in brief: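 MDA-kb2, MMTV-luc (AR/GR elements); 3,000 cells/well; cpd + 0.5 nM R1881 final; 16 hr 37C, 0% CO2; ONE-Glo 30 min RT; luminescence.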

[20] = qHTS assay to identify small molecule phospholipidosis (PLD) inducers (AID 1259344; active means well fitted curve in the direction sought with a large enough effect; an effect the other way counts as inactive or inconclusive)
Method in brief: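 Image-based: LipidTOX Red pit count/intensity per well and per cell; HepG2, 24 h compound at 37 C, PFA fixation, Hoechst counterstain.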

Measured: Potency

Chain of Androgen receptor (Homo sapiens) (P10275 whole entry, looked up): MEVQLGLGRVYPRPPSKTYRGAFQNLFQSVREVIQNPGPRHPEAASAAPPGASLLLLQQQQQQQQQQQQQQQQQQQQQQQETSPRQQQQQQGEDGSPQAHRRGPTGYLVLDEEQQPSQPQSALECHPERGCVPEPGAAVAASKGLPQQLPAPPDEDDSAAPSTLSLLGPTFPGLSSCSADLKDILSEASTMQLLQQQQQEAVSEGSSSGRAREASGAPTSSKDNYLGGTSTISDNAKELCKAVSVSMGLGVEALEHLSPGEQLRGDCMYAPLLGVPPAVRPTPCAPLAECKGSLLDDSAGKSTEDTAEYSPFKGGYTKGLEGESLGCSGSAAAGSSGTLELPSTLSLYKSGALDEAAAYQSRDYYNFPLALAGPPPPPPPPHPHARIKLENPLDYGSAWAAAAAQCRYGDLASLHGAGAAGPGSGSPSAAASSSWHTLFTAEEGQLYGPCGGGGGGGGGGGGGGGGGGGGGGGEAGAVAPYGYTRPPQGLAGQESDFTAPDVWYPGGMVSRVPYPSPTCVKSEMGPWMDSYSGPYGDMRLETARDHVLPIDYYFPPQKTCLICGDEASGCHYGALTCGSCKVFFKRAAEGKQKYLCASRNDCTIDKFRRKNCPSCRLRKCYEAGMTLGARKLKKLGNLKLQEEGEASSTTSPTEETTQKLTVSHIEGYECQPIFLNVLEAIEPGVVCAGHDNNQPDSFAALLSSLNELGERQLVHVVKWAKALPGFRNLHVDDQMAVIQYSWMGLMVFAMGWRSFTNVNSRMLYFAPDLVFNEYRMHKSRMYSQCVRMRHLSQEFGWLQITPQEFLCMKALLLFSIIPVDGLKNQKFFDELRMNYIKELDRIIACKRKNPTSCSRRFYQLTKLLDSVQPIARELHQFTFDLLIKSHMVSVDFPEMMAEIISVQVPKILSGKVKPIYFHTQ
Chain of Estrogen receptor (Homo sapiens) (P03372 whole entry, looked up): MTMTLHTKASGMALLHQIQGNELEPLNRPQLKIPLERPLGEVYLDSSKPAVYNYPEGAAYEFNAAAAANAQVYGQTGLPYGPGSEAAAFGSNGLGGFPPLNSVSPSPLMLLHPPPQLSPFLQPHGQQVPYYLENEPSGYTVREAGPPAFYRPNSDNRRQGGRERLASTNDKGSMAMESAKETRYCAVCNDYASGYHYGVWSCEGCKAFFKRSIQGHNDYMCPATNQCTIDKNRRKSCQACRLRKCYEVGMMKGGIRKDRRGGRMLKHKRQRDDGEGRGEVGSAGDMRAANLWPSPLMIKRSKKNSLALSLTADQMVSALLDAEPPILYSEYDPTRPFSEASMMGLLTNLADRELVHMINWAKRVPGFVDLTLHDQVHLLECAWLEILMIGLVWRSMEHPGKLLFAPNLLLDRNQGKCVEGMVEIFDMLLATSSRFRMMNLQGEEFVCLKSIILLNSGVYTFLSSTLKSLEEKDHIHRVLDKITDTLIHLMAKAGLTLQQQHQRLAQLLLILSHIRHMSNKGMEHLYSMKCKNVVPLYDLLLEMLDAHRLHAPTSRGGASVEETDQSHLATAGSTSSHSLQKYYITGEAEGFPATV

CCNc1nc(NC(C)C)nc(OC)n1
not listed: [18] | [19] | [20]
inactive: all other assays above

O=C(Oc1ccc(Br)cc1)N1CCN2CCC1CC2
not listed: [19] | [20]
inactive: all other assays above

COc1cc(OC)nc(Oc2cccc(Oc3nc(OC)cc(OC)n3)c2C(=O)O)n1
not listed: [18] | [20]
inactive: all other assays above

C=CC1CC=CCC1 (stereo not drawn)
not listed: [16] | [19] | [20]
inactive: all other assays above

CC(N)=S
not listed: [18] | [19] | [20]
inactive: all other assays above

CCOC(=O)C1(c2ccccc2)CCN(CCc2ccc(N)cc2)CC1
not listed: [20]
inactive: all other assays above

O=[N+]([O-])c1ccc2c3c(cccc13)CC2
not listed: [19] | [20]
inactive: all other assays above

N#Cc1c(Cl)cccc1Cl
not listed: [19] | [20]
inactive: all other assays above

C(CCOCC1CO1)COCC1CO1 (stereo not drawn)
not listed: [19] | [20]
inactive: all other assays above

CCCCOC(=O)c1ccccc1C(=O)O
not listed: [18] | [20]
inactive: all other assays above

COP(=S)(OC)Oc1c(Cl)cc(C)cc1Cl
not listed: [19] | [20]
inactive: all other assays above

Cc1cc(C)c(C(=O)P(=O)(C(=O)c2c(C)cc(C)cc2C)c2ccccc2)c(C)c1
not listed: [19] | [20]
inactive: all other assays above

Nc1ccccc1Cl
not listed: [16] | [20]
inactive: all other assays above

C1CCC(C2CCCCC2)CC1
not listed: [19] | [20]
inactive: all other assays above

CCN(CC)C(C)C(=O)c1ccccc1 (stereo not drawn)
not listed: [16]
inactive: all other assays above

CCCCOP(=O)(O)OCCCC
not listed: [20]
inactive: all other assays above

Source: PubChem BioAssay (Tox21)
